A short description of test [1]: qHTS assay to identify small molecule antagonists of the thyroid receptor (TR) signaling pathway (AID 743065). Further: nearly all actives have a fitted effect of over 55% in size. Further: potency means the concentration at half of the fitted maximal effect. The procedure, abridged:
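GH3.TRE-Luc rat pituitary cells (two TREs driving luciferase) were dosed with compound, then stimulated with 1 nM T3 (final) for 23.5 h at 37 C. ONE-Glo luminescence was the read-out, with CellTiter-Fluor fluorescence as the cytotoxicity counter-screen.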
(In qHTS, concentration-response curves come from the screen itself.)

Test [2] has as its system thyroid hormone receptor (rat, GH3 cells). The test can be described thus: qHTS assay to identify small molecule agonists of the thyroid receptor (TR) signaling pathway (AID 743066; calls by dose curve).
Test [3] addresses Estrogen receptor (Homo sapiens) (UniProt P03372). In words: qHTS assay to identify small molecule antagonists of the estrogen receptor alpha (ER-alpha) signaling pathway (AID 743069; active means well fitted curve in the direction sought with a large enough effect in the signal ratio in the repeat runs, not every such curve was filed as active; the % refers to the signal ratio). Summed up: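 HEK293 ER-alpha-UAS-bla GripTite cells, held overnight in 2% charcoal-stripped FBS, 5,000 cells/well, preincubated 4 h, then compound plus 17beta-estradiol for 18 h at 37C. Beta-lactamase read by LiveBLAzer B/G FRET substrate, 2 h at room temperature.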

A short description of test [4]: qHTS assay to identify small molecule antagonists of the estrogen receptor alpha (ER-alpha) signaling pathway - cell viability counter screen (AID 743074; calls by dose curve;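 further: HEK293 cells carrying ER-alpha-UAS-bla reporter stimulated with 17beta-estradiol; nearly all actives have a fitted effect of over 45% in size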).
In test [5] the target is Estrogen receptor (Homo sapiens) (UniProt P03372). In words: qHTS assay to identify small molecule agonists of the estrogen receptor alpha (ER-alpha) signaling pathway (AID 743075; calls by dose curve).
The target is the same in test [6]. The test can be described thus: qHTS assay to identify small molecule agonists of the estrogen receptor alpha (ER-alpha) signaling pathway using the BG1 cell line (AID 743079). Further: nearly all actives have a fitted effect of over 20% in size.
Test [7] is described as follows: qHTS assay to identify small molecule antagonists of the estrogen receptor alpha (ER-alpha) signaling pathway using the BG1 cell line (AID 743080; calls by dose curve; further: series mostly up to about 70 µM; nearly all actives have a fitted effect of over 25% in size). Summed up:
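Antagonist mode: compounds in DMSO were pinned onto BG1-Luc-4E2 cells alongside 17beta-estradiol agonist, incubated 21.5 h, and ERE-driven luciferase measured with ONE-Glo. Cytotoxicity was multiplexed using CellTiter-Fluor fluorescence.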

Test [8] in a line: qHTS assay to identify small molecule antagonists of the estrogen receptor alpha (ER-alpha) signaling pathway using the BG1 cell line - cell viability counter screen (AID 743081).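 Further: compound given together with 17beta-estradiol as the ER stimulus; series mostly up to about 70 µM; nearly all actives have a fitted effect of over 45% in size.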
The nature of test [9]: qHTS assay to identify small molecule antagonists of the thyroid receptor (TR) signaling pathway - cell viability counter screen (AID 743064). Further: nearly all actives have a fitted effect of over 50% in size. Further: potency means the concentration at half of the fitted maximal effect. Summed up: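 GH3.TRE-Luc rat pituitary cells carrying a TRE-luciferase reporter were treated with compound plus 1 nM T3 (final) for 23.5 h at 37 °C. Viability was then read in the same wells by CellTiter-Fluor fluorescence after a further 30 min.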

The next test has as its target Aromatase (Homo sapiens) (UniProt P11511). In words: qHTS assay to identify aromatase inhibitors (AID 743083). Further: nearly all actives have a fitted effect of over 55% in size. Further: potency means the concentration at half of the fitted maximal effect.

Records with an inconclusive call do not appear. Calls of active or inactive are those of the source. Unless noted, the call rests on the fitted dose curve; in most records, active means well fitted curve in the direction sought with a large enough effect in the repeat runs; inconclusive means weak or mixed curves; inactive means no such curve, though single readings can be large; an effect the other way counts as inactive or inconclusive.

Chain of Estrogen receptor (Homo sapiens) (P03372 whole entry, looked up): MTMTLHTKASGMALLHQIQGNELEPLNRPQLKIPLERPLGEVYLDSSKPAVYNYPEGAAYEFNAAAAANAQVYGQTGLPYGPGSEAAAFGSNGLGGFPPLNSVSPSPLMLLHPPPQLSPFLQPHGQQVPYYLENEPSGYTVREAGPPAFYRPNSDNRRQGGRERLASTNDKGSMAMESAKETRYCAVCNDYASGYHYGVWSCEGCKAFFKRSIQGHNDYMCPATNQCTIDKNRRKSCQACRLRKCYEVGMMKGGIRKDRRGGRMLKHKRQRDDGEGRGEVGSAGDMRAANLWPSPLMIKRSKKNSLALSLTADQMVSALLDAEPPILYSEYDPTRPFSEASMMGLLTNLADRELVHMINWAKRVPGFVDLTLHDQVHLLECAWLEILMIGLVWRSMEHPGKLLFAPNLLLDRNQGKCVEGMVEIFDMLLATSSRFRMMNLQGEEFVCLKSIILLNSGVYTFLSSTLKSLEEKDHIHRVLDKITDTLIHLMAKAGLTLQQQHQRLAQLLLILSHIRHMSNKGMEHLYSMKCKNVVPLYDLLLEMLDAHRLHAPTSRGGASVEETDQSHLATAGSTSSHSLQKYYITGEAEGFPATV
Chain of Aromatase (Homo sapiens) (P11511 whole entry, looked up): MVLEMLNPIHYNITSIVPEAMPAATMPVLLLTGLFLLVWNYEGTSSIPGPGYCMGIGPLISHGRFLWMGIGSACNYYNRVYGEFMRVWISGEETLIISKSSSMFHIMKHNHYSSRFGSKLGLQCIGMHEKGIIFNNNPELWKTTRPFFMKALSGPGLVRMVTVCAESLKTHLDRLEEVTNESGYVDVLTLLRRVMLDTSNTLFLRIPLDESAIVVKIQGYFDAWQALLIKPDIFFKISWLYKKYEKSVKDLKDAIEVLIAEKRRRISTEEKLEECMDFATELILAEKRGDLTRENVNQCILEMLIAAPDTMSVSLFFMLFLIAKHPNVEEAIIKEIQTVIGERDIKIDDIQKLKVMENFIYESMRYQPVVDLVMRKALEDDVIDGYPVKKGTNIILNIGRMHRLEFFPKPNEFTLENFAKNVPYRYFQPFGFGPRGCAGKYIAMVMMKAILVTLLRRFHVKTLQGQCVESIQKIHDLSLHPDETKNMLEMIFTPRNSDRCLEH

Regarding `CC(C)CCCCCCc1ccc(OCCOCCO)cc1`, the Potency result in test [1], in test [3], in [4], in test [6] and in test [8] was “inactive” in each case. Moreover, the compound was classed as inactive in test [2], in test [5] and in test [7].
As to `CCN(CCCc1ccccc1)CCCc1ccccc1`, the Potency result (in test [9]; in test [3]; in test [4]; in test [6]; in test [8]; in the test with Aromatase (Homo sapiens)) was “inactive” in each case. Besides, the compound was classed as inactive in [2], in test [5] and in test [7].
Take `O=C1CCN(c2ccccc2)N1`: the Potency result (in test [9]; in [4]; in test [6]; in test [8]; with Aromatase (Homo sapiens)) was “inactive” each time. The compound was classed as inactive in test [2], in test [5] and in test [7].
Take `CN(CC1(C)CCCO1)S(=O)(=O)c1ccc(Cl)c(S(N)(=O)=O)c1` (stereo unspecified): the Potency entry (in test [9]; in test [1]; in test [4]; in the test with Aromatase (Homo sapiens)) was “inactive” throughout. Besides, the compound was classed as inactive in test [2].
`Oc1ccccc1C=NCc1ccccc1`: the Potency result (in [9]; in [4]; in test [8]; with Aromatase (Homo sapiens)) was “inactive” each time. For the same compound, the call in test [2] was inactive.
As for `NC1=NCC2c3ccccc3Cc3ccccc3N12` (stereo unspecified), the Potency result (in [9]; in test [4]; in test [8]; with Aromatase (Homo sapiens)) was “inactive” in each case. In test [2], the compound was called inactive.
On to `CCCCCCCCc1ccc(S(=O)(=O)O)cc1`, for which the Potency result (in [9]; in test [1]; in test [8]; in the test with Aromatase (Homo sapiens)) was “inactive” in each case. Further, in test [2], the call was inactive.
`O=C(O)c1cccc(Cl)c1Cl`: the Potency entry (in test [9]; in [3]; in [4]; in [6]; in [8]; with Aromatase (Homo sapiens)) was “inactive” each time. The compound was classed as inactive in test [5] and in test [7].
As for `O=CCCc1ccccc1`, the Potency result (in [9]; in test [1]; in test [8]; with Aromatase (Homo sapiens)) was “inactive” in each case. The outcome in test [2] was inactive.
Regarding `CC(C)=CCCC(C)CCOC=O` (stereo unspecified), the Potency result in test [9], in test [1], in test [4] and in test [8] was “inactive” in each case.
With `CN(CCCN1c2ccccc2CCc2ccccc21)CC(=O)c1ccc(Cl)cc1`, the Potency in test [9] is 11.9 µM (active); in test [1] it was 26.6 µM (active). Also, the Potency result (in [3]; in test [4]; in test [6]; in test [8]; with Aromatase (Homo sapiens)) was “inactive” throughout. The compound was classed as inactive in [5] and in test [7].
Take `COc1ccc2nc(NC(=O)Nc3ccccc3)sc2c1`: the Potency entry (in [9]; in test [4]; in test [8]; in the test with Aromatase (Homo sapiens)) was “inactive” each time. Also, the result in [2] was inactive.
`C[C@@H]1CN(c2c(F)c(N)c3c(=O)c(C(=O)O)cn(C4CC4)c3c2F)C[C@H](C)N1`: the Potency entry (in test [9]; in test [3]; in [4]; in [6]; in test [8]; with Aromatase (Homo sapiens)) was “inactive” each time. In addition, the call in test [5] and in test [7] was inactive.
As to `COc1ccccc1N1CCN(CCCNc2cc(=O)n(C)c(=O)n2C)CC1`, the Potency result (in test [9]; in test [3]; in test [4]; in test [6]; in test [8]; with Aromatase (Homo sapiens)) was “inactive” each time. Moreover, the call in test [5] and in test [7] was inactive.
Turning to `O=C(O[C@@H](C(=O)O)[C@@H](OC(=O)c1ccccc1)C(=O)O)c1ccccc1`, the Potency result (in [9]; in test [3]; in test [4]; in test [6]; in test [8]; in the test with Aromatase (Homo sapiens)) was “inactive” throughout. For the same compound, the outcome in test [5] and in [7] was inactive.
As for `C[C@]12CCC(=O)C=C1CC[C@@H]1[C@@H]2CC[C@@]2(C)[C@H]1CC[C@]2(O)C(=O)CO`, the Potency result (in test [9]; in test [4]; in test [8]; with Aromatase (Homo sapiens)) was “inactive” in each case. Also, the result in [2], in test [5] and in test [7] was inactive.
In the case of `O=C(O)CN(CCN(CC(=O)O)CC(=O)O)CCN(CC(=O)O)CC(=O)O`, the Potency in test [9] is 26.6 µM (active). Further, in test [2], the call was inactive. The Potency result (in test [4]; in test [8]; with Aromatase (Homo sapiens)) was “inactive” each time.
Take `CC[C@H]1CC[C@H](NCc2cc3c(cc2OC)[C@H]2C[C@H]2C(=O)N3C)[C@H](c2ccccc2)N1`: the Potency in test [9] was 24.3 µM (active); in [1] it was 19.3 µM (active); with Aromatase (Homo sapiens), 68.6 µM (active). The Potency result in test [3] and in [4] was “inactive” in each case. Further, the result in test [5] was inactive.
Take `O=c1[nH]c(=O)n([C@H]2C[C@H](O)[C@@H](CO)O2)cc1C(F)(F)F`: the Potency result (in test [9]; in [4]; in [8]; with Aromatase (Homo sapiens)) was “inactive” throughout. For the same compound, the call in test [2], in [5] and in test [7] was inactive.
As to `Cc1c(-c2ccccc2)oc2c(C(=O)OCCN3CCCCC3)cccc2c1=O`, the Potency result in test [1], in test [3], in [4], in test [6] and in test [8] was “inactive” in each case. The outcome in [2], in [5] and in test [7] was inactive.
As to `O=C(O)C(=O)Cc1c[nH]c2ccccc12`, the Potency entry (in test [9]; in test [3]; in test [4]; in [6]; in [8]; with Aromatase (Homo sapiens)) was “inactive” in each case. In addition, the outcome in [5] was inactive.
As for `CC(C)=CCC[C@](C)(O)[C@@H]1CC=C(C)CC1`, the Potency entry (in [9]; in [1]; in test [8]; with Aromatase (Homo sapiens)) was “inactive” throughout. Also, the compound was called inactive in test [2].
For the compound `O=C1N(c2ccccc2)c2ccccc2C1(Cc1ccncc1)Cc1ccncc1`, the Potency result (in test [1]; in test [3]; in test [6]; in [8]; with Aromatase (Homo sapiens)) was “inactive” throughout. Moreover, the compound was classed as inactive in test [2], in test [5] and in test [7].
Turning to `Cc1nc(-c2ccccn2)ncc1C(=O)Nn1cc(C)c2cc(F)ccc21`, the Potency result (in test [1]; in [3]; in test [4]; in test [8]; in the test with Aromatase (Homo sapiens)) was “inactive” throughout. The outcome in test [2] and in [5] was inactive.
Turning to `O=C1CCCCC1C1CCCCC1` (stereo unspecified), the Potency result (in [1]; in test [3]; in test [4]; in test [6]; in test [8]; in the test with Aromatase (Homo sapiens)) was “inactive” throughout. The outcome in test [2], in test [5] and in test [7] was inactive.
With `NNS(=O)(=O)c1ccc(Oc2ccc(S(=O)(=O)NN)cc2)cc1`, the Potency result (in test [1]; in test [3]; in test [4]; in test [6]; in test [8]; with Aromatase (Homo sapiens)) was “inactive” each time. In addition, the outcome in [2], in test [5] and in test [7] was inactive.
On to `CCCNC(C)(C)COC(=O)c1ccccc1`, for which the Potency result (in test [1]; in [3]; in [4]; in test [6]; in test [8]; in the test with Aromatase (Homo sapiens)) was “inactive” each time. For the same compound, the compound was called inactive in test [2], in test [5] and in test [7].
Turning to `CC(C)(C)c1cccc(O)c1`, the Potency entry (in test [1]; in test [3]; in test [4]; in [6]; in test [8]; with Aromatase (Homo sapiens)) was “inactive” each time. The outcome in test [2], in [5] and in test [7] was inactive.

The values above are taken from PubChem BioAssay (Tox21).
